Tau fibril ThT – inhibitors of human tau fibril formation, thioflavin T binding. P10636. recombinant tau K18 P301L, heparin-induced fibrillization, ThT fluorescence. Potency, µM (top dose mostly 57.4 µM), actives largely listed as inhibitors. actives 2.1% (n = 270,000); active = well fitted curve in the direction sought with a large enough effect; inconclusive = small, poorly fitted or top-dose-only effect, or another doubt; inactive = no such curve, though single readings can be large; an effect the other way counts as inactive or inconclusive; also: nearly all actives have a fitted effect of over 55% in size
Target sequence (P10636 561-689 P618L limits assumed): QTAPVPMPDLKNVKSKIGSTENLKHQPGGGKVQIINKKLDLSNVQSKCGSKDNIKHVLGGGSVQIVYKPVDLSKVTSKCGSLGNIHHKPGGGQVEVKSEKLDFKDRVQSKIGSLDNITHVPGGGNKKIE
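Using a mix of unlabeled (15 uM) and Alexa 594-labeled (0.24 uM) tau K18 P301L, heparin-triggered fibrillization over 6 hr at 37 C was scored by ThT fluorescence.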
ALDH1A1 inh – ALDH1A1 (human) enzyme inhibition; P00352; AID 1030; actives 7.3% (n = 220,000); Purified ALDH1A1, NADH fluorescence, propionaldehyde substrate; Potency, µM (top dose mostly 75.3 µM), most hits filed as inhibitors
JMJD2E inh – JMJD2E (human) inhibition. JMJD2E catalytic domain, FDH-coupled NADH fluorescence (FDH is formaldehyde dehydrogenase). actives 1.6% (n = 230,000). B2RXH2. Potency, µM (top dose mostly 57.1 µM), usual class: inhibitors; also: nearly all actives have a fitted effect of over 50% in size
Target sequence (B2RXH2 1-337 limits assumed): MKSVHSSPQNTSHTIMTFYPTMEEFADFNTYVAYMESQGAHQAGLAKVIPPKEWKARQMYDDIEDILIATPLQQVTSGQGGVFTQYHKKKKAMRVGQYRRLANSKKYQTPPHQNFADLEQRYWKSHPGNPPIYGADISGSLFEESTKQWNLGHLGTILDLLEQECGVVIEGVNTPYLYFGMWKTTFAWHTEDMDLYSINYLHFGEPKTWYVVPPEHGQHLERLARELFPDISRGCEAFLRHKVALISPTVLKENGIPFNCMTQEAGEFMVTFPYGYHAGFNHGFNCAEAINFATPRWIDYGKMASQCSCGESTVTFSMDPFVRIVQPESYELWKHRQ
Tau fluor cs – counter-screen for tau fibril formation inhibitors | tau K18 P301L Alexa594 fluorescence, heparin fibrillization | Potency, µM (highest dose often 57.7 µM) | actives 0.93% (n = 280,000) | AID 1463; active = well fitted curve in the direction sought with a large enough effect; inconclusive = small, poorly fitted or top-dose-only effect, or another doubt; inactive = no such curve, though single readings can be large; an effect the other way counts as inactive or inconclusive; also: nearly all actives have a fitted effect of over 55% in size
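Human tau K18 P301L (15 uM unlabeled, 0.24 uM Alexa 594-labeled) in 100 mM sodium acetate pH 7 with 20 uM heparin, 6 hr at 37 C. ThT 30 uM added, 1 hr ambient; Alexa 594 FP and total fluorescence read at 555/632 nm.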
Tau FP inhib – blocks human tau fibril formation measured by polarization; P10636; K18 P301L tau heparin fibrillization, Alexa594 FP, 6 h; Potency, µM (doses to about 57.7 µM), most hits filed as inhibitors; actives 0.39% (n = 280,000); AID 1468; active = well fitted curve in the direction sought with a large enough effect; inconclusive = small, poorly fitted or top-dose-only effect, or another doubt; inactive = no such curve, though single readings can be large; an effect the other way counts as inactive or inconclusive; also: nearly all actives have a fitted effect of over 55% in size
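FP of Alexa 594-tau after heparin (20 uM) induction. Substrate: human K18 P301L, 15 uM unlabeled, 0.24 uM labeled. Buffer 100 mM sodium acetate pH 7. 6 hr, 37 C.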
HPGD block – HPGD (human) dehydrogenase inhibition. actives 4.3% (n = 150,000). AID 894. P15428. Potency, µM, usual class: inhibitors. purified HPGD, NADH fluorescence kinetic, PGE2 substrate
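NADH formation kinetics: reaction with 30 uM PGE2 and 1 mM NAD+ (final), 20 nM enzyme, Tris-HCl pH 8 with Tween 20, after 15 min compound preincubation at room temperature. Fluorescence change, last versus first of five reads.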
Numbers stand for hits; [ ] = another dose, or the depositor's remark. A selection: hits, their analogues and other compounds. The true share with any hit is near 9.9%. Unless noted, calls follow the shape of the dose curve; as a rule, active = well fitted inhibition curve with a large enough effect (not every such curve was filed as active); inconclusive = small, poorly fitted or top-dose-only effect, or another doubt; inactive = no such curve, though single readings can be large or run the other way.

Screening O=C(O)c1cccnc1C(=O)O returned Tau fibril ThT inactive, ALDH1A1 inh inactive, JMJD2E inh 2µM, Tau fluor cs inactive, Tau FP inhib inconclusive and HPGD block inactive.
Screening CCOC(=O)Cc1csc(NC(=O)CSc2cc(Cl)ccc2Cl)n1 returned Tau fibril ThT inactive, ALDH1A1 inh inactive, JMJD2E inh inactive, Tau fluor cs inactive, Tau FP inhib inactive and HPGD block inactive.
CCOC(=O)N1CCc2c(sc3c2c(=O)n(-c2ccccc2)c(=O)n3CC(=O)Nc2ccc(OC)cc2OC)C1 was read as Tau fibril ThT inactive, Tau fluor cs inactive and Tau FP inhib inactive.
For COC(=O)c1ccc(C2/C(=C(/O)c3ccc(OC)cc3)C(=O)C(=O)N2Cc2ccco2)cc1 (stereo unspecified) the results were Tau fibril ThT inconclusive, ALDH1A1 inh 17.8µM, JMJD2E inh inconclusive, Tau fluor cs inactive, Tau FP inhib inactive and HPGD block inactive.
`Cc1cccc(C)c1-n1c(C)cc(/C=N/NC(=O)c2ccncc2)c1C` gave Tau fibril ThT inactive, ALDH1A1 inh 28µM, JMJD2E inh inactive, Tau fluor cs inactive, Tau FP inhib inactive and HPGD block inactive.
Screening COc1cc(/C=C(\C#N)C(=O)NC(C)C)ccc1OCc1ccc(C(=O)O)cc1 returned Tau fibril ThT inconclusive, ALDH1A1 inh inconclusive, JMJD2E inh inactive, Tau fluor cs inactive and Tau FP inhib inactive.
`O=c1c2cn[nH]c2nc(SCc2c(F)cccc2F)n1-c1ccc(Cl)cc1` gave Tau fibril ThT inactive, ALDH1A1 inh inactive, JMJD2E inh inactive, Tau fluor cs inconclusive and Tau FP inhib inconclusive.
O=C(NCc1ccc(F)cc1)c1cc(-c2ccc(Cl)cc2)n[nH]1 was read as Tau fibril ThT inactive, Tau fluor cs inactive and Tau FP inhib inactive.
For O=C(Nc1cccc(F)c1)c1ccc(-c2ccccc2)s1 the results were Tau fibril ThT inactive, Tau fluor cs inactive and Tau FP inhib inconclusive.
`Cc1cc(C)c(Cn2c(CCNC(=O)c3ccco3)nc3ccccc32)c(C)c1` gave Tau fibril ThT inactive, Tau fluor cs inactive and Tau FP inhib inactive.
For Cc1ccc(N(CC(=O)NC(C)(C)C)C(=O)CNC(=O)c2cccs2)cc1C the results were Tau fibril ThT inactive, ALDH1A1 inh inactive, JMJD2E inh inactive, Tau fluor cs inactive and Tau FP inhib inactive.
`Cn1c(=O)c2c(nc(CN3CCN(Cc4ccccc4)CC3)n2Cc2ccccc2)n(C)c1=O` gave Tau fibril ThT inactive, ALDH1A1 inh inactive, JMJD2E inh inactive, Tau fluor cs inactive, Tau FP inhib inactive and HPGD block inactive.
`CS(=O)(=O)c1ccc(C(=O)Nc2ccc(N3CCOCC3)cc2)c(Cl)c1` gave Tau fibril ThT inconclusive, ALDH1A1 inh inactive, JMJD2E inh inactive, Tau fluor cs inactive and Tau FP inhib inactive.
`CC(C)OCCCN1C(=O)c2[nH]nc(-c3ccccc3O)c2C1c1ccc(OCc2ccccc2)cc1` (stereo unspecified) gave Tau fibril ThT inactive, Tau fluor cs inconclusive and Tau FP inhib inactive.
`COc1cc(/C=N/Nc2nc3c(c(=O)n(C)c(=O)n3C)n2Cc2ccccc2)ccc1OC(=O)c1ccco1` gave Tau fibril ThT inconclusive, ALDH1A1 inh inconclusive, JMJD2E inh inconclusive, Tau fluor cs 7.94µM[quencher], Tau FP inhib inconclusive and HPGD block inconclusive.
Screening O=c1[nH]c(=S)[nH]nc1Cc1ccccc1 returned Tau fibril ThT inactive, ALDH1A1 inh inconclusive, JMJD2E inh inactive, Tau fluor cs inactive, Tau FP inhib inactive and HPGD block 28.2µM.
`OC[C@@H]1[C@@H](c2ccc(Cl)cc2)C(c2ccccc2)=NN1c1ccccc1` gave Tau fibril ThT inconclusive, ALDH1A1 inh inconclusive, Tau fluor cs 10µM[quencher], Tau FP inhib inactive and HPGD block inconclusive.
For Oc1cccc(/C=N/Nc2ncnc3c2ncn3Cc2ccccc2)c1 the results were Tau fibril ThT inactive, ALDH1A1 inh inactive, JMJD2E inh inactive, Tau fluor cs inactive, Tau FP inhib inactive and HPGD block 22µM.
CCOC(=O)N1C/C(=C\c2ccccc2)C(=O)/C(=C/c2ccccc2)C1 was read as Tau fibril ThT 14.1µM, ALDH1A1 inh inconclusive, JMJD2E inh inactive, Tau fluor cs inactive and Tau FP inhib inconclusive.
Screening CCn1c(C)c(CS(=O)(=O)c2ccccc2)[nH]c1=O returned Tau fibril ThT inconclusive, ALDH1A1 inh 22µM, JMJD2E inh 28µM, Tau fluor cs inactive and Tau FP inhib inconclusive.
O=C(Nc1ccc2nc(SCC(=O)N3CCOCC3)sc2c1)c1ccc(F)cc1 was read as Tau fibril ThT inactive, Tau fluor cs inactive and Tau FP inhib inactive.
For O=C(NCCC1=CCCCC1)c1ccc(Cl)c(S(=O)(=O)N2CCOCC2)c1 the results were Tau fibril ThT inactive, ALDH1A1 inh 13µM, JMJD2E inh inactive, Tau fluor cs inactive, Tau FP inhib inactive and HPGD block inactive.
`CC1(C)CC(=O)C2=C(C1)OC(N)=C(C#N)C2C#Cc1ccccc1` (stereo unspecified) gave Tau fibril ThT inconclusive, ALDH1A1 inh 1µM, JMJD2E inh inactive, Tau fluor cs inactive, Tau FP inhib inactive and HPGD block 12.6µM.
Screening CC(=O)c1ccc2c(c1)C1C=CCC1C(c1ccncc1)N2 (stereo unspecified) returned Tau fibril ThT 14.1µM, ALDH1A1 inh 20µM, JMJD2E inh inconclusive, Tau fluor cs inconclusive, Tau FP inhib inconclusive and HPGD block inactive.
Screening Cc1ccc(CNc2oc(C)nc2C#N)cc1 returned Tau fibril ThT inconclusive, ALDH1A1 inh inactive, JMJD2E inh inactive, Tau fluor cs 11µM[quencher] and Tau FP inhib inconclusive.
For Cc1ccc(S(=O)(=O)N(C)C)cc1NC(=O)CCc1c[nH]c2ccccc12 the results were Tau fibril ThT inactive, ALDH1A1 inh 4.47µM, JMJD2E inh inactive, Tau fluor cs inactive and Tau FP inhib inactive.
COc1cccc([C@@H]2Oc3ccc(Br)cc3[C@H](O)[C@H]2O)c1 was read as Tau fibril ThT inactive, ALDH1A1 inh inactive, JMJD2E inh inactive, Tau fluor cs inactive, Tau FP inhib inactive and HPGD block inactive.
`O=C(NCCc1ccccc1)c1ccco1` gave Tau fibril ThT inactive, ALDH1A1 inh inactive, JMJD2E inh inactive, Tau fluor cs inactive, Tau FP inhib inactive and HPGD block inactive.
CCc1cc(C(=O)c2ccc(OC)cc2)c(NC(=O)CCC(=O)O)s1 was read as Tau fibril ThT inactive, ALDH1A1 inh inactive, JMJD2E inh inactive, Tau fluor cs inactive and Tau FP inhib inactive.
For C=CCn1c(SCC(=O)NC(=O)NCc2ccco2)nc2sc(CC)cc2c1=O the results were Tau fibril ThT inactive, ALDH1A1 inh inconclusive, JMJD2E inh inactive, Tau fluor cs inactive, Tau FP inhib inactive and HPGD block inactive.
Screening CCN(CC)S(=O)(=O)c1cc(C(=O)OCC(=O)c2ccc3c(c2)NC(=O)CO3)ccc1Cl returned Tau fibril ThT inactive, ALDH1A1 inh inconclusive, JMJD2E inh inactive, Tau fluor cs inactive, Tau FP inhib inconclusive and HPGD block inactive.
Cc1ccc(NC(=O)Cn2c(=O)n(Cc3ccc4c(c3)OCO4)c(=O)c3ccccc32)cc1 was read as Tau fibril ThT inactive, Tau fluor cs inactive and Tau FP inhib inactive.
Screening Cc1cc(C(=O)CSc2nnc(NCc3ccccc3)s2)c(C)n1C returned Tau fibril ThT inactive, ALDH1A1 inh inactive, JMJD2E inh inactive, Tau fluor cs inactive, Tau FP inhib inactive and HPGD block 18µM.
